# Laboratory results taken from PubChem BioAssay AID1986 (Sanford-Burnham Center for Chemical Genomics, 2009).
# About 890 (0.31%) of roughly 290,000 compounds were called active. Rule as the data show it: active = inhibition mostly above about 52% (no sharp cut-off); inactive = mostly below about 76%. The list comes from a sample in which actives are over-represented; it also holds similar structures and randomly drawn compounds.
# Test: cell-free HIV fusion peptide-binding blockers – biochemical, uHTS, fluorescence dequenching, primary screen (AID 1986)
# Conditions: 30 min, stronger effect = higher value
# [1] = measured here: repeat confirmation average inhibition, at 18.6 µM
Compound,inhibition (at 20 µM),inhibition [1] [%]
COc1ccccc1/C=N/N=C(/N)N[N+](=O)[O-],2.7% (inactive),
CC(Cc1ccccc1)[n+]1cc(/N=C(\N)[O-])on1 (centres undefined),-2% (inactive),
CN1C(=O)C(=Cc2sc(=O)n(-c3ccccc3)c2N2CCCCC2)C(=O)N(C)C1=O,68.2% (active),87.3
CCc1ccc(N2C(=O)NC(=O)/C(=C/c3cccn3CCOc3ccc(C)cc3)C2=O)cc1,73.7% (inactive),6.1
COc1ccc(NC(=O)CN2C3CCC2CC(O)(c2cccnc2)C3)cc1OC (centres undefined),-0.5% (inactive),
CNP(=O)(Oc1ccccc1)OC12CC3CC(CC(C3)C1)C2 (centres undefined),1.8% (inactive),
CN1C(=O)C(=Cc2sc(=O)n(-c3ccccc3)c2N(C)C)C(=O)N(C)C1=O,27.8% (inactive),
Cc1cc2c(C(C)C)c(O)c(O)c(C=O)c2c(O)c1-c1c(C)cc2c(C(C)C)c(O)c(O)c(C=O)c2c1O,65.7% (active),
COc1ccc(N2C(=O)NC(=O)/C(=C\c3ccc([N+](=O)[O-])s3)C2=O)cc1,56.4% (active),
CCN(CC)c1ccc(/C=C2/C(=O)NC(=O)N(CC3CCCO3)C2=O)cc1 (centres undefined),22.9% (inactive),
O/N=C1/C(=C\c2ccccc2)N2CCC1CC2,9.6% (inactive),
O=C1NC(=O)N(Cc2ccco2)C(=O)/C1=C/C=C/c1ccco1,83.8% (active),
CC(=O)NNC(=O)CN1C(=O)CN=C(c2ccccc2)c2cc(Br)ccc21,2.1% (inactive),
Cn1c(O)c(/C=C/C=Nc2ccccc2)c(=O)n(C)c1=S,91.4% (active),60.5
C=CCn1c(=O)c(C=Nc2cccnc2Cl)c(O)n(CCCC)c1=O,119% (inactive),1.7
COc1ccc(CN2C(=O)NC(=O)/C(=C/c3ccc([N+](=O)[O-])s3)C2=O)cc1,55.1% (inactive),18.5
CCN(CC)c1ccc(/C=C2\C(=O)NC(=O)N(CC3CCCO3)C2=O)cc1 (centres undefined),48.8% (inactive),
CCOc1ccc(N2C(=O)/C(=C/c3ccco3)C(=O)NC2=S)cc1,31.9% (inactive),
Cn1cc(C=C2C(=O)NC(=O)NC2=O)c2ccccc21,160% (inactive),
CCOC(=O)c1c(/N=C/C2C(=O)NC(=S)NC2=O)sc(C)c1C,30.3% (inactive),
Cc1ccc(N2C(=O)NC(=O)/C(=C\c3cc(C)n(-c4sc5c(c4C#N)CCCC5)c3C)C2=O)cc1,52.2% (active),
Cc1cc(/C=C2/C(=O)NC(=O)N(Cc3ccco3)C2=O)c(C)n1-c1ccccc1,92.7% (inactive),2.6
COc1cc(C)c(CN2CC=C(c3ccc(F)cc3)CC2)cc1C,-1.1% (inactive),
COCCOC(=O)C1=C(C)OC(N)=C(C(=O)OC)C12C(=O)Nc1ccccc12 (centres undefined),-2% (inactive),
O=C1NC(=O)N(Cc2ccc(F)cc2)C(=O)/C1=C/c1cccs1,-3.9% (inactive),

Compound,inhibition (at 20 µM),inhibition [1] [%]
CC1CCC(N2CCN(C(=O)COc3ccccc3)CC2)CC1 (centres undefined),2.3% (inactive),
COc1ccc(CN2CCN(Cc3ccccc3)CC2)c(OC)c1,-1.2% (inactive),
COc1cccc(CN2CC=C(c3ccc(F)cc3)CC2)c1,2.3% (inactive),
Cn1cccc1/C=C1\C(=O)NC(=O)N(Cc2ccco2)C1=O,30.6% (inactive),
O=c1[nH]c(=S)n(-c2ccc(Br)cc2)c(O)c1C=Nc1ccc(N2CCOCC2)cc1,24.5% (inactive),
COc1ccc(CN2C(=O)NC(=O)/C(=C/c3ccc([N+](=O)[O-])o3)C2=O)cc1,85.6% (active),
CCc1ccc(N2C(=O)NC(=O)/C(=C/c3cccn3CCOc3ccc(C(C)CC)cc3)C2=O)cc1 (centres undefined),53.2% (active),
CNC(C(=O)c1ccccc1)C(OC)c1cccc([N+](=O)[O-])c1 (centres undefined),1.8% (inactive),
COc1ccccc1N1C(=O)NC(=O)/C(=C/c2ccc([N+](=O)[O-])s2)C1=O,42.7% (inactive),
CN1CCC(=O)N(CCN=[N+]=[N-])CC1,1.6% (inactive),
CCN(CC)c1ccc(/C=C2\C(=O)NC(=O)N(Cc3ccco3)C2=O)cc1,84.3% (active),
O=C1NC(=O)N(c2ccccc2)C(=O)/C1=C\c1ccc([N+](=O)[O-])s1,61.1% (inactive),6.1
CN1CCN(Cc2cn3cccnc3n2)CC1,-0.4% (inactive),
Cc1ccc(/C=C2/Sc3ccc(C(=O)N4CCC5(CC4)OCCO5)cc3NC2=O)cc1,54.6% (inactive),37.1
CCN(CC)c1ccc(/C=C2/C(=O)NC(=O)N(Cc3ccco3)C2=O)cc1,84.2% (active),
CCN(CC)c1ccc(CN(C)CCc2ccc(OC)c(OC)c2)cc1,0.5% (inactive),
CN(C)C(=O)Oc1ccc(-c2cn3cc(Cl)ccc3n2)cc1,-0.5% (inactive),
Cc1cc(Cl)ccc1C(=O)C1CCCN(Cc2ccon2)C1 (centres undefined),-1.3% (inactive),
CN(C)c1ccc(/C=C2/C(=O)NC(=O)N(Cc3ccco3)C2=O)cc1,42.7% (inactive),
CCOc1ccc(N2C(=O)/C(=C\c3cccs3)C(=O)NC2=S)cc1,55.7% (active),
Cc1ccc(-n2c(O)c(/C=N/c3ncc(Br)cc3Br)c(=O)[nH]c2=O)cc1,64% (inactive),2.3
O=C1NC(=O)N(c2ccccc2)C(=O)/C1=C/c1ccc([N+](=O)[O-])s1,64.8% (active),
O=C1NC(=S)N(Cc2ccco2)C(=O)/C1=C\c1cccs1,67.5% (active),
COc1ccc(/C=C2/C(=O)N(Cc3ccco3)C(=O)N(C(C)C)C2=O)cc1,9% (inactive),
O=C(C1CCCN(S(=O)(=O)c2cccc3nsnc23)C1)N1CCC2(CC1)OCCO2 (centres undefined),-1.1% (inactive),
